According to ChEMBL document CHEMBL1157539, “Thousands of chemical starting points for antimalarial lead identification” (Nature, 2010):

System: HepG2
Experiment: GSK_TCMDC: Percent inhibition of human HepG2 cell line. Test compounds present at 10uM.
Format: functional

| SMILES | Inhibition |
| --- | --- |
| COc1ccc(Nc2nccc(N3CCC(NC(=O)Nc4cccc(C(C)=O)c4)C3)n2)cc1 (centres undefined) | 29% |
| O=C(NC1CCN(Cc2ccccc2O)C1)c1ccc(Cl)c(Cl)c1.O=C(O)C(F)(F)F (centres undefined) | 0% |
| COc1cccc2sc(Nc3nc(-c4ccccn4)cs3)nc12 | 41% |
| CC(C)(C)OC(=O)NCc1ccc(Nc2nnc(-c3cccc(OCC(=O)NCc4cc(C(F)(F)F)cc(C(F)(F)F)c4)c3)o2)cc1 | 32% |
